# Source: ChEMBL document CHEMBL2218924, “A broad activity screen in support of a chemogenomic map for kinase signalling research and drug discovery” (Biochem J, 2013)
# What was measured:
# [1] = biological target: T1, Ephrin type-A receptor 3 (Homo sapiens) (UniProt P29320); details: at 10 µM
# T1 sequence (whole entry): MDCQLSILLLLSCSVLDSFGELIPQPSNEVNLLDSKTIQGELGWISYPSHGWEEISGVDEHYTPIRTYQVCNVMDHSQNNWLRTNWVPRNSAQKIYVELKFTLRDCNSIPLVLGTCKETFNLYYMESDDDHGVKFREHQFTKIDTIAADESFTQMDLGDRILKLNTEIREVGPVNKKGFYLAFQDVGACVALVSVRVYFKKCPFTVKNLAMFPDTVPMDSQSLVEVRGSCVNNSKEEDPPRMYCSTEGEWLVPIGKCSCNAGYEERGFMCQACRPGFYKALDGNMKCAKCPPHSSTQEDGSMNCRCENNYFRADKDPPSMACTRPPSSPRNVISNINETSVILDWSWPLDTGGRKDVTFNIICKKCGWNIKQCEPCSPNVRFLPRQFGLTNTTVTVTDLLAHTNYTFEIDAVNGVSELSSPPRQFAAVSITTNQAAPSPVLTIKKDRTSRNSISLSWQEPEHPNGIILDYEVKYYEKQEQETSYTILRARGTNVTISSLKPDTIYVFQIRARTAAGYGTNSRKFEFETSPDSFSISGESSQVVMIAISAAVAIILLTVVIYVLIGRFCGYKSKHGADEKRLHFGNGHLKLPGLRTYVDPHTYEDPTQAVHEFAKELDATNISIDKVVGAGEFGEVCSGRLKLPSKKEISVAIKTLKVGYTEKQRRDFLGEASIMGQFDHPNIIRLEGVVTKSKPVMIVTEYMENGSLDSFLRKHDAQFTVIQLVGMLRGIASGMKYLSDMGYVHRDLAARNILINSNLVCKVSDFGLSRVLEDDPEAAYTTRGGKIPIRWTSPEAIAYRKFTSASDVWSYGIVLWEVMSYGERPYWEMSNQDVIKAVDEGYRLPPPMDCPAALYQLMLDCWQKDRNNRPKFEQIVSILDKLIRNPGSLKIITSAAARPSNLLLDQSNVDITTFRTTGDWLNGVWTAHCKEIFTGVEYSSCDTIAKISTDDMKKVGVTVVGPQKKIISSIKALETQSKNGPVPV
# [2] = biological target: Ephrin type-A receptor 4 (Homo sapiens) (UniProt P54764); details: at 1 µM
# [3] = biological target: Ephrin type-A receptor 4 (Homo sapiens) (UniProt P54764); details: at 10 µM
# [4] = biological target: Ephrin type-A receptor 5 (Homo sapiens) (UniProt P54756); details: at 1 µM
# [5] = biological target: Ephrin type-A receptor 5 (Homo sapiens) (UniProt P54756); details: at 10 µM
# [6] = biological target: Ephrin type-A receptor 7 (Homo sapiens) (UniProt Q15375); details: at 1 µM
# [7] = biological target: Ephrin type-A receptor 7 (Homo sapiens) (UniProt Q15375); details: at 10 µM
# [8] = biological target: T2, Ephrin type-A receptor 8 (Homo sapiens) (UniProt P29322); details: at 1 µM
# T2 sequence (whole entry): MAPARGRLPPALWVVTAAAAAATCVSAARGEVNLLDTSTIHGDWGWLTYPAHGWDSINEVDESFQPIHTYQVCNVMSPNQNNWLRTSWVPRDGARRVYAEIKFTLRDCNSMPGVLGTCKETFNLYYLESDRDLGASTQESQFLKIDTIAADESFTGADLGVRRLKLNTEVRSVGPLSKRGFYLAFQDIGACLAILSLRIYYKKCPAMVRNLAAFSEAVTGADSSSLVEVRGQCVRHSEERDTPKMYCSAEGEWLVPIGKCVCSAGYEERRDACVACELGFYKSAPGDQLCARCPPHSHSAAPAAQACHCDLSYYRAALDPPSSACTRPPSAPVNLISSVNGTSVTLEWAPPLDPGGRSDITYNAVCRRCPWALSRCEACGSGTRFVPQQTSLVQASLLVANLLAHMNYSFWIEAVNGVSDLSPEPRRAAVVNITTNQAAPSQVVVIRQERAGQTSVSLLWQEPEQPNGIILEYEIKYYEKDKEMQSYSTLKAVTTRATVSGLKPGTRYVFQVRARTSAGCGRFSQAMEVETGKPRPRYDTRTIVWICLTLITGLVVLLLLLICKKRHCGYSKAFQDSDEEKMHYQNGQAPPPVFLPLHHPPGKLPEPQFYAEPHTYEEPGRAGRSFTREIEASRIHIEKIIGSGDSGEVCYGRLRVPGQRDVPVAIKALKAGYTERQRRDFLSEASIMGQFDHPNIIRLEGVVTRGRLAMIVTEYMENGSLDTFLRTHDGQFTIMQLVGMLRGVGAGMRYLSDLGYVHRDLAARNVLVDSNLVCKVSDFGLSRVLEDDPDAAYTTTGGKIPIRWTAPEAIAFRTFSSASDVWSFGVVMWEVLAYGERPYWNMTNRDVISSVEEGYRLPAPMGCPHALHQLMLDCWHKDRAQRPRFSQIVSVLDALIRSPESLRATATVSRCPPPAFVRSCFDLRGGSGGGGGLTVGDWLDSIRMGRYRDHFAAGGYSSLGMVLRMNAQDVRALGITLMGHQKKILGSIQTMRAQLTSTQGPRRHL
# [9] = biological target: T2, Ephrin type-A receptor 8 (Homo sapiens); details: at 10 µM
# [10] = biological target: T3, Ephrin type-B receptor 1 (Homo sapiens) (UniProt P54762); details: at 1 µM
# T3 sequence (whole entry): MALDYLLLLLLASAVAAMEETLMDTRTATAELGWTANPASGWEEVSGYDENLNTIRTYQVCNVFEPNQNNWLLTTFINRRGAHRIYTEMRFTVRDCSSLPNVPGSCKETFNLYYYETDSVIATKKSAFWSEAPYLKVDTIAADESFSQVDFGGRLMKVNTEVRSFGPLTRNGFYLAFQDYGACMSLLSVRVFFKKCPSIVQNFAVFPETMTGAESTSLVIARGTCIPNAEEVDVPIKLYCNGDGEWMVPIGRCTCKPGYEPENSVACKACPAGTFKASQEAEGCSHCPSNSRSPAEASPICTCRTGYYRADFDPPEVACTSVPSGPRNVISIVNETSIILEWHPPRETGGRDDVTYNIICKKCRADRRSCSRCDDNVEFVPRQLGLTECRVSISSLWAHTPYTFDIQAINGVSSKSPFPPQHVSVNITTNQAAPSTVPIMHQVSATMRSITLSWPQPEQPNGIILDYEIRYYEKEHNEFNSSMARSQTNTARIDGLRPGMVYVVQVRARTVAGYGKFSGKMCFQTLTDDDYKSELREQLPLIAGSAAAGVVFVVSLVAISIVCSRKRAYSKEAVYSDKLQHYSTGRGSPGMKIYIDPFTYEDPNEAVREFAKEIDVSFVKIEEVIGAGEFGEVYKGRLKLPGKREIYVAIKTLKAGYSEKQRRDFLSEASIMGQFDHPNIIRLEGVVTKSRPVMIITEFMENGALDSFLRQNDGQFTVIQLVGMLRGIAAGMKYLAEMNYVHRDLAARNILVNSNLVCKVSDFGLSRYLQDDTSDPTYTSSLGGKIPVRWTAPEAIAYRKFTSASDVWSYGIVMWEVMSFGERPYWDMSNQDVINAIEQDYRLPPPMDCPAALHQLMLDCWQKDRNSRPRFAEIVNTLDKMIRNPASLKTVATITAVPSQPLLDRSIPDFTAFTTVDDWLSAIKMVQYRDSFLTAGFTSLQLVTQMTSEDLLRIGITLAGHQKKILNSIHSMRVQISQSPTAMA
# Chain of Ephrin type-A receptor 5 (Homo sapiens) (P54756 whole entry): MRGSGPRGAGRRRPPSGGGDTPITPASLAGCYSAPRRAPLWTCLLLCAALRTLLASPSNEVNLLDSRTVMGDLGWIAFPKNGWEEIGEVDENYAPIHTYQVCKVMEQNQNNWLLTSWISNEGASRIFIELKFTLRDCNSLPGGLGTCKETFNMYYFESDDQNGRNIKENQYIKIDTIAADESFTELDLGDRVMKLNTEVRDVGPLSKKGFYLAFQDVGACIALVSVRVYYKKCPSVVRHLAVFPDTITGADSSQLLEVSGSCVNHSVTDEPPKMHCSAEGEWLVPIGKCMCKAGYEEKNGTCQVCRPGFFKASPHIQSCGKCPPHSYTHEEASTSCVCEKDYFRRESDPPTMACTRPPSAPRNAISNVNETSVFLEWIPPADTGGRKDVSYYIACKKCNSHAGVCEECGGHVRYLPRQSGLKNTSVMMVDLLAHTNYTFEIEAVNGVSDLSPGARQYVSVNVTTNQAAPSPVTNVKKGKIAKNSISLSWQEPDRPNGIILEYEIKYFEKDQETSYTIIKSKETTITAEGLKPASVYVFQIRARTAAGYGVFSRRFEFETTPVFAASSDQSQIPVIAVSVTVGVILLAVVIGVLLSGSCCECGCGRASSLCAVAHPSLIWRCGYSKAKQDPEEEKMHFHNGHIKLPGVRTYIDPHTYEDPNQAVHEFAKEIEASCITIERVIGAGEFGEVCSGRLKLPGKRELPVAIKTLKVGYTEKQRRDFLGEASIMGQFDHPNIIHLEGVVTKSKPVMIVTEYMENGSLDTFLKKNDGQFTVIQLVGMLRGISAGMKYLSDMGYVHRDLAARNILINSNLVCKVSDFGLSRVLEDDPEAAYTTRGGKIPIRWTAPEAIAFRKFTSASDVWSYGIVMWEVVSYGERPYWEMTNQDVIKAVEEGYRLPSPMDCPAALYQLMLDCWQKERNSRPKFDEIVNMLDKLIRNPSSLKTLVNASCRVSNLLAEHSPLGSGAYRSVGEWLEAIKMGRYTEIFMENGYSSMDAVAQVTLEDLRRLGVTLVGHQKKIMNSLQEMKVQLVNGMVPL
# Chain of Ephrin type-A receptor 7 (Homo sapiens) (Q15375 28-998 limits assumed): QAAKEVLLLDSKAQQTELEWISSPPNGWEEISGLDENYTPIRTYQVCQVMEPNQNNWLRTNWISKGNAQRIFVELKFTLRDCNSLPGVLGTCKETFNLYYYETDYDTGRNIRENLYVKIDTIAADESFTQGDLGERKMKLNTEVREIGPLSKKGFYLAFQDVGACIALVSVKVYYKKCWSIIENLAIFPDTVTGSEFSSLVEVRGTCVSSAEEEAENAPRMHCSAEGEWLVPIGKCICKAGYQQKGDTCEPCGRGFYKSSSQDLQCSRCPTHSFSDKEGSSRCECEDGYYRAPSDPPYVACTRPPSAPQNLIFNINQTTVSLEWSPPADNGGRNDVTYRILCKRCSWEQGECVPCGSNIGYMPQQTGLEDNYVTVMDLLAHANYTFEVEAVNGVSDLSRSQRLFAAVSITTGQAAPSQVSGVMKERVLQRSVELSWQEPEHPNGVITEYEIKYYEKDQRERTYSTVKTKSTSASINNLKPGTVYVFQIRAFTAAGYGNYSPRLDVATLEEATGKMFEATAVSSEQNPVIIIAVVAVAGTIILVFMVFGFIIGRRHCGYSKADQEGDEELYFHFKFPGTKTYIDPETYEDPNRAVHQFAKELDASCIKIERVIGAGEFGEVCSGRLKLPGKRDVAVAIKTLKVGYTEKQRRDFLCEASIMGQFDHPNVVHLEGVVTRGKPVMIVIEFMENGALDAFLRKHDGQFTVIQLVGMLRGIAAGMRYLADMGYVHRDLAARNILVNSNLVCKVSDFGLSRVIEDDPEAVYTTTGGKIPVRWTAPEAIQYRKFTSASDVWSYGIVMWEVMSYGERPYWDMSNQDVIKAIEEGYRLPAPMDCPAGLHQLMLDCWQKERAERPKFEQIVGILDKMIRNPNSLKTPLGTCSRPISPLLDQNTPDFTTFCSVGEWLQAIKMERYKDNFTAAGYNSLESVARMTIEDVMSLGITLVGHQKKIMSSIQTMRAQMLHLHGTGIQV
# Chain of Ephrin type-A receptor 4 (Homo sapiens) (P54764 whole entry): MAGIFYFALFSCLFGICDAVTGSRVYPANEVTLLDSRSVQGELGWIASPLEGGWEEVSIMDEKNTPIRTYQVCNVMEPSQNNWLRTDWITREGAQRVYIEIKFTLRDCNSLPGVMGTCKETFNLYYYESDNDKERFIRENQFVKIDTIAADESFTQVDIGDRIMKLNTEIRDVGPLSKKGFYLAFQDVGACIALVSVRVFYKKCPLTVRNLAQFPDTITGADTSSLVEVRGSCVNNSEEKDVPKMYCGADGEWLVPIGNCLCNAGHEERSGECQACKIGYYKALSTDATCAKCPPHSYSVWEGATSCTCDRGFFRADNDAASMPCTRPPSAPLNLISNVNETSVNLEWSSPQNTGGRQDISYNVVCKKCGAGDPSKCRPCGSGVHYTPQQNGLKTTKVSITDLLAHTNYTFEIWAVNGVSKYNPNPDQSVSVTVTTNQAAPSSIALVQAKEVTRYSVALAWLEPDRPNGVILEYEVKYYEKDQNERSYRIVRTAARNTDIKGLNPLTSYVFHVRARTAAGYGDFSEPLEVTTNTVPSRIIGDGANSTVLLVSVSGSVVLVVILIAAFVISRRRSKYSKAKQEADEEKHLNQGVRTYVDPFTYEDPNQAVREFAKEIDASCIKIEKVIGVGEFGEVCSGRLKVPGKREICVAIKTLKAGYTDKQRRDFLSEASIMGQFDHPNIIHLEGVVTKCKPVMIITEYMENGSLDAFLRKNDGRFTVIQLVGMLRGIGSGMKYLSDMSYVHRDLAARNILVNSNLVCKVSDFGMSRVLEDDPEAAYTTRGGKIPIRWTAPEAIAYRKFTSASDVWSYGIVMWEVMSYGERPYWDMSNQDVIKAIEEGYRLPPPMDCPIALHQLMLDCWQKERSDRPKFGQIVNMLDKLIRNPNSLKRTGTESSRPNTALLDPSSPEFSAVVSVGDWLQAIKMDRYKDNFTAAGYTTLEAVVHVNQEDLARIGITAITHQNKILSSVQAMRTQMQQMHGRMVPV
compound,measurement,setting,value
CC(=O)O/N=C1\C(=C2\C(=O)Nc3cc(Br)ccc32)Nc2ccccc21,residual activity,[1],38%
same,residual activity,[2],112%
same,residual activity,[3],84%
same,residual activity,[4],99%
same,residual activity,[5],47%
same,residual activity,[6],100%
same,residual activity,[7],79%
same,residual activity,[8],84%
same,residual activity,[9],77%
same,residual activity,[10],86%
